# From PubChem BioAssay
# DT40 TDP1 CPT: qHTS for Inhibitors of human tyrosyl-DNA phosphodiesterase 1 (TDP1): qHTS in cells in presence of CPT | chicken DT40 Tdp1-/-;hTDP1 cells + 20 nM CPT, ATP luminescence, 48 h | Potency, µM (titrated, usually from 46.2 µM), for the others: top-dose activity change, negative = growth inhibition, most hits filed as inhibitors | actives 12% (n = 420,000); note: potency is the fitted concentration of half-maximal effect; nearly all actives have a fitted effect of over 55% in size
#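 Chicken DT40 Tdp1-/- cells complemented with human TDP1, 400 cells/well, exposed to compounds plus 20 nM camptothecin for at least 48 h at 37 C; viability read as ATP content by CellTiter-Glo luminescence.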
# RORg inh: qHTS for inhibitors of ROR gamma transcriptional activity. Drosophila S2 Gal4-RORgamma UAS-luciferase reporter, 20 h. Potency, µM (titrated, usually from 53.6 µM), for the others: at the highest dose activity change, negative = inhibition, most hits filed as inhibitors. actives 5.4% (n = 310,000). AID 2551, 2010; note: potency is the fitted concentration of half-maximal effect; nearly all actives have a fitted effect of over 60% in size
# Target sequence (P51450 whole entry, looked up, the tested form may be a part): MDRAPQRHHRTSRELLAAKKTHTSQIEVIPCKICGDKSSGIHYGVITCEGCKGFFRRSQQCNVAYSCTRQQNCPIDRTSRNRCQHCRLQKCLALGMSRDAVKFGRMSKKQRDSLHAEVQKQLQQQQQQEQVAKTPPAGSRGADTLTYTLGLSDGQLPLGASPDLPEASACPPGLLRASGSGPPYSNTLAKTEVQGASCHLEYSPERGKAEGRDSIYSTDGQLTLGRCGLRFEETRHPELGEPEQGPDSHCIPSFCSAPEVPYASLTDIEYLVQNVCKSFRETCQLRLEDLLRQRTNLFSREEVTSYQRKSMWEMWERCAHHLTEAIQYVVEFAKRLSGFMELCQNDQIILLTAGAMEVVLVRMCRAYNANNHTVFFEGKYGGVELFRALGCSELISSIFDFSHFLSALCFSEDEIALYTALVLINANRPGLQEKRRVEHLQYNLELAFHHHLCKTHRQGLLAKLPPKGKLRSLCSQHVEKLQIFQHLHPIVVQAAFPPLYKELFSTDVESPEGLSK
#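 Drosophila S2 cells stably expressing Gal4-DBD/mouse RORγ fusion under metallothionein promoter plus UAS-luciferase; compound 1 h, then 700 uM CuSO4 induction for 20 h at ambient temperature; inhibition read as reduced luminescence.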
# TDP1 cell noCPT: qHTS for Inhibitors of human tyrosyl-DNA phosphodiesterase 1 (TDP1): qHTS in cells in absence of CPT; DT40 Tdp1-/- hTDP1 cells, no CPT, ATP luminescence, 48 h; AID 686978, 2013; actives 15% (n = 420,000); Potency, µM (highest dose often 46.2 µM), for the others: at the highest dose activity change, negative = growth inhibition, hits mostly inhibitors; note: potency is the fitted concentration of half-maximal effect; nearly all actives have a fitted effect of over 55% in size
#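 Luminescent ATP content (CellTiter-Glo) served as the growth readout. Knockout chicken DT40 cells expressing human TDP1 were exposed to compounds without camptothecin for a minimum 48 hr at 37 °C.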
# Gal4-VP16 FLuc: VP16 counterscreen qHTS for inhibitors of ROR gamma transcriptional activity. Potency, µM (doses to about 53.6 µM), for the others: at the highest dose activity, negative = inhibition, most hits filed as inhibitors. AID 2546, 2010. Drosophila S2 Gal4-VP16 UAS-luciferase, luminescence, 20 h. actives 3.5% (n = 310,000);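 note: Gal4-VP16 expression switched on by copper sulfate through the metallothionein promoter; potency is the fitted concentration of half-maximal effect; nearly all actives have a fitted effect of over 50% in size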
# LDHA block: qHTS assay for inhibitors of human lactate dehydrogenase | L-lactate dehydrogenase A chain (Homo sapiens), P00338 | purified LDHA, NADH/diaphorase-resazurin fluorescence; stronger effect = lower value | activity change, % (values are at about 110 or 230 µM) | actives 0.15% (n = 480,000); in the data active = activity change below about -30%; inconclusive = mostly about -25% to -30%;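 note: plate controls were DMSO wells for no effect and wells without enzyme for full effect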
#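 Remaining NADH was detected by diaphorase (0.133 mg/mL) converting 37 µM resazurin to fluorescent resorufin, read at 0 and 20 minutes. The preceding 5-minute room-temperature reaction used 2 nM LDHA, 0.2 mM sodium pyruvate and 0.06 mM NADH at pH 7.4.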
# IL-1B inflam inh: qHTS for Inhibitors of Inflammasome Signaling: IL-1-beta AlphaLISA Primary Screen. THP-1 LPS/ATP IL-1B secretion, AlphaLISA, 16 h; stronger effect = lower value. activity change, % at 57.5 µM. actives 4.7% (n = 360,000). AID 743279, 2014; in the data active = activity change below about -50%; inconclusive = mostly about -30% to -49%
#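 Secreted IL-1B measured by AlphaLISA bead assay after 16 h compound exposure of THP-1 cells; compounds (final up to 57.5 uM) added 1 h before LPS (250 ng/mL) and ATP (1.25 mM) stimulation; lower signal means less secretion.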
# Numbers without * were called inactive; ? = inconclusive; . = no result given; [ ] = dose if it differs, or a comment. An excerpt weighted towards active compounds, which were near 18% of everything screened. Unless noted, calls come from the whole dose curve; as a rule, active = well fitted curve in the direction sought with a large enough effect; inconclusive = small, poorly fitted or top-dose-only effect, or another doubt; inactive = no such curve, though single readings can be large; an effect the other way counts as inactive or inconclusive. Unless noted, % is set by controls: 0 for no effect and ±100 for the full control effect.
SMILES,DT40 TDP1 CPT,RORg inh,TDP1 cell noCPT,Gal4-VP16 FLuc,LDHA block,IL-1B inflam inh
Cn1c(C(=O)NC2CC2)cc2c(=O)n(C)c3ccccc3c21,?,23%,?,10%,4,-63*
CC[n+]1c(C)n(C)c2cc(S(=O)(=O)N(C)C)ccc21,15%,-11%,0%,4%,-11,-1
COc1ccc(S(=O)(=O)N(CCC(N)=O)Cc2ccco2)cc1OC,7%,2%,-12%,-6%,-9,2
C/C=C/Cn1c(SCCC)nc2c1c(=O)[nH]c(=O)n2C,.,.,.,.,-16,.
CC(C)(C)OC(=O)N1CCC(c2c(C(=O)N3CCN(c4ccccn4)CC3)cnn2-c2ccc(F)cc2F)CC1,?,.,?,.,-4,.
CCCCSc1nc(C)cc(NC(=S)Nc2ccc(OC)cc2)n1,-15%,1.3µM*,-28%,3.5µM*,-16,55
Cc1ccc(NC(=O)CNc2nc(Nc3ccccc3)nc(Nc3ccccc3)n2)cc1C,.,.,.,.,-12,.
COc1ccccc1Oc1coc2cc(OCc3ccccc3C)ccc2c1=O,.,.,.,.,10,.
CCCN(C(=O)c1ccc2c(=O)n3c(nc2c1)CCCC3)c1ccc(OCC)cc1,.,.,.,.,-3,.
CCc1nn2c(=O)cc(COc3cccc(NC(=O)c4ccco4)c3)nc2s1,21µM*,36%,?,-5%,0,-10
COCCn1c(=O)[nH]c2cc(C(=O)N3CCN(c4cc(C)ccc4C)CC3)ccc2c1=O,?,29%,?,-2%,-7,4
CN(C)c1ccc(/C=C/c2nc3ccccc3s2)cc1,16µM*,0.32µM*,0.1µM*,4µM*,-3,-25
COc1ccccc1C(=O)NCCSc1c(C)[nH]c2ccccc12,16µM*,.,23µM*,.,-8,.
Cc1ccc(C)c(-c2csc(N/N=C/c3ccco3)n2)c1,3%,16µM*,?,-13%,-10,-17
COc1ccc(NC(=O)c2cccc(Cn3cc(Br)c([N+](=O)[O-])n3)c2)c(C)c1,?,?,18µM*,-28%,1,22
CCOc1ccc2[nH]c3c(N4CCN(C(=O)c5ccco5)CC4)ncnc3c2c1,16µM*,-7%,13µM*,-6%,6,-11
CCOC(=O)N1CCN(C(=O)c2ccc(Cn3c(=S)[nH]c4cc(C(=O)OC)ccc4c3=O)cc2)CC1,?,-41%,8.2µM*,-13%,-3,4
CC(=Nc1ccccc1)C1=C(O)C(CC(C)C)NC1=O (stereo not drawn),-12%,.,-3%,.,-1,-23
COc1ccc(NC(=O)C2Cc3c(-c4ccccc4)ccnc3O2)cc1OC (stereo not drawn),?,.,4.6µM*,.,-7,?
CC(C)(C)c1ccc(C(=O)N2CCC2(C)C(=O)NCc2cccc3ccccc23)cc1 (stereo not drawn),18µM*,.,-96%,.,-2,0
CCc1cccc(CC)c1NC(=S)Nc1cccc(Cl)c1Cl,18µM*,?,?,3%,7,21
Cc1ccc(CS(=O)(=O)c2ncc(Cl)c(C(=O)Nc3nc4ccc(C)cc4s3)n2)cc1,2.9µM*,.,3.7µM*,.,5,.
Cc1cc(=O)c2c(o1)C(=O)c1occc1C2=O,18µM*,.,15µM*,.,41,0
COC(=O)[C@@]12CCCCN1[C@H](c1ccc(-c3ccccc3)c(OC)c1)[C@H]1C(=O)N(C)C(=O)[C@H]12,?,.,13µM*,.,-5,43
COc1ccc(C)cc1NC(=O)N1CCCC1c1cccs1 (stereo not drawn),.,.,.,.,8,.
SMILES,DT40 TDP1 CPT,RORg inh,TDP1 cell noCPT,Gal4-VP16 FLuc,LDHA block,IL-1B inflam inh
Cc1ccc2c(c1)C1CN(C)CCC1N2S(=O)(=O)c1ccc(C#N)cc1 (stereo not drawn),-14%,.,-26%,.,-2,-29
CCCCCOc1ccc(/C=C/C(=O)Nc2sc(C(C)=O)c(C)c2C(=O)OCC)cc1OC,?,.,5.8µM*,.,-5,.
CC(C)(C)c1ccc(/C=N/OCC(=O)Nc2ccc(SC(F)F)cc2)cc1,.,.,.,.,13,.
Cc1cccc(NC(=O)C2CCCN2S(=O)(=O)c2ccc3nc(-c4ccccc4)[nH]c3c2)c1 (stereo not drawn),?,.,18µM*,.,4,.
Cc1cccc(-n2c(C)cc(C(=O)NC3CCCCC3)c2C)c1,?,?,13µM*,?,-6,-90*
Cc1ccc(Cn2c(C)c(CNCCCc3ccccc3)c(C(=O)O)c2C)cc1,?,.,?,.,0,.
COc1ccc(-c2coc3c(C(=O)NCc4ccc(F)c(F)c4)cccc23)c(C)c1,?,.,15µM*,.,-1,?
CC(=O)Nc1ccc(CNCc2nc(C)cs2)cc1,.,.,.,.,5,.
Cc1ccc(CCNC(=O)C2CCN(c3nnc(C)c4c(C)n(-c5ccccc5)nc34)CC2)cc1,?,.,-14%,.,-7,.
CC(C)(C)NC(=O)C1CCN(c2nc3ccccc3nc2C(F)(F)F)CC1,-29%,.,?,.,-6,.
O=S(=O)(NCc1ccccn1)c1ccc(Cl)s1,24%,8.9µM*,-23%,?,-1,-2
CC(C)(C)NC(=O)c1cc(-c2cccs2)nc2ccccc12,.,.,.,.,2,.
COc1cccc(N=Nc2ccc3cccnc3c2O)c1,0.58µM*,0.56µM*,1.2µM*,0.89µM*,4,26
O=C(N[C@@H](Cc1ccccc1)C(=O)CCl)OCc1ccccc1,2.3µM*,.,2.3µM*,.,-3,-111*
OC(c1cccc(CN2CCCCC2)c1)c1ncc(-c2cccc(C(F)(F)F)c2)[nH]1 (stereo not drawn),15µM*,.,21µM*,.,-9,-10
CC(=O)c1sc(Nc2cc(C)ccc2C)nc1C,.,.,.,.,3,.
c1ccc2c(c1)OCCOCCOCCOCCO2,.,-2%,.,-7%,2,.
CCOc1ccc(/C=C/c2nc(C#N)c(NCCCn3ccnc3)o2)cc1,.,.,.,.,-6,.
O=C(CCSCCc1ccccn1)Nc1cccc(Cl)c1,.,.,.,.,6,.
CCCNc1nc2c(c(=O)n(C)c(=O)n2C)n1Cc1ccc(F)cc1,6.5µM*,43%,9.2µM*,?,-3,13
COc1ccc(-n2nc(C(=O)N3CCCC(C)C3)c3c4ccccc4n(C)c3c2=O)cc1Cl (stereo not drawn),16µM*,.,-97%,.,-4,.
